Bioassay records deposited in PubChem by National Center for Advancing Translational Sciences (NCATS).
Sampled rows, rich in hits. Any-hit rate of the full collection: about 3.7%.
Nrf2 inh = Nrf2 qHTS screen for inhibitors; A549 ARE-Fluc reporter, luciferase luminescence, 18-24 h; Potency, µM (top dose mostly 46 µM), most hits filed as inhibitors; 360,000 tested, 2.1% active; note: nearly all actives have a fitted effect of over 60% in size
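Reporter: ARE-Fluc in A549. Exposure: 18-24 h, 37 °C, 5% CO2, 5% FBS OPTI-MEM. Readouts: fluorescent cytotoxicity (CellTiter-Fluor), then luminescent Nrf2 signal after BugLite.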
miR-21 reporter = qHTS Assay for Modulators of miRNAs and/orActivators of miR-21. 340,000 tested, under 10 active. Potency, µM (doses to about 38.3 µM), usual class: activators. AID 2288, 2010. HeLa miR-21 FLuc reporter, luciferase, 48 h;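 note: miR-21 action dims this reporter so a rising signal means less miR-21 action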
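Luminescence from a firefly luciferase reporter carrying a miR-21 binding site downstream, stably expressed under a CMV promoter in HeLa cells that make miR-21 endogenously, reports miRNA modulation after 48 h compound exposure up to approximately 40uM final.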
ClpP mod = qHTS Assay for Activators of ClpP; AID 651965, 2013; 340,000 tested, 1.9% active; purified B. subtilis ClpP, FRET peptide cleavage, 20 min; Potency, µM (series often up to 57.5 µM); ATP-dependent Clp protease proteolytic subunit (Bacillus subtilis (strain 168)), P80244; active = well fitted falling curve with a large enough effect; inconclusive = small, poorly fitted or top-dose-only effect; inactive = no such curve, though single readings can be large or run the other way; note: the source files actives as falling curves though it sought activators and does not explain the sign; nearly all actives have a fitted effect of over 65% in size
Target sequence (P80244 whole entry, looked up): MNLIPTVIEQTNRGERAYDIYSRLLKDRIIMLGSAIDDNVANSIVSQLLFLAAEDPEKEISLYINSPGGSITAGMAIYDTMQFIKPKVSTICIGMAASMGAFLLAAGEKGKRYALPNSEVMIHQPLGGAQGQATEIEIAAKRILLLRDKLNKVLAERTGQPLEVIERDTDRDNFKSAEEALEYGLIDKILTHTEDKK
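Purified B. subtilis ClpP, 10 microg/mL final in Tris/HCl pH8 with KCl, BSA, glycerol and Tween-20, cleaved an Abz/nitrotyrosine-quenched decapeptide. Fluorescence (ex 320, em 430) was read at 0 and 20 min at room temperature. Delta was normalized to 5.8 microM ADEP and DMSO/no-enzyme controls.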
Nrf2 activator = qHTS of Nrf2 Activators. 410,000 tested, 0.31% active. AREc32 ARE-luciferase reporter (MCF7-derived line), luminescence, 24 h. AID 624171, 2012. Potency, µM (doses to about 46.1 µM), usual class: activators; note: nearly all actives have a fitted effect of over 65% in size
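AREc32 cells carrying an ARE-driven firefly luciferase reporter were seeded at 1000 cells/well in OPTI-MEM with 5% FBS, then exposed to compound for 24 hr at 37 deg C. Luminescence was read with Steady-Glo after 30 min at RT.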
IL-2 act = qHTS of IL-2 Activators; IL-2 activation reporter assay, cell-based qHTS; stimulated with anti-CD3/CD4/CD28 beads; in transgenic mouse T cells; 360,000 tested, 0.065% active; activation, % (series mostly up to about 46 µM); in the data active = activation above about 50%; inconclusive = mostly about 30% to 49%
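EGFP and DsRed fluorescence is measured by plate cytometry in unstimulated transgenic mouse T cells exposed to compound for 60 minutes, then stimulated 18 hours at 37 degrees C with anti-CD3/anti-CD4 beads plus anti-CD28.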
A549 viability = Nrf2 qHTS screen for inhibitors: counterscreen for cytotoxicity; A549 ARE-Fluc cells, CellTiter-Fluor viability, 18-24 h; Potency, µM (series often up to 46 µM), most hits filed as inhibitors; 390,000 tested, 0.16% active; AID 504648, 2011
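A549 ARE_Fluc cells in 5% FBS OPTI-MEM were exposed to compounds in concentration-response for 18-24 h at 37 deg C. Viability was read by CellTiter-Fluor fluorescence (Ex 405/Em 525) after 30 min, before the luciferase read.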
ClpP validation = qHTS Assay for Activators of ClpP: Hit Validation of Inhibitors. Potency, µM (highest dose often 57.5 µM), most hits filed as inhibitors. purified B. subtilis ClpP, FRET-FV substrate cleavage, 20 min. 470 tested, 40% active. shares compounds with ClpP mod; note: nearly all actives have a fitted effect of over 70% in size
Of the large screens only hits and unclear results are named; the others gave an inactive call (follow-up assays come after a bar, where shown). Unless noted, calls come from the whole dose curve; as a rule, active = well fitted curve in the direction sought with a large enough effect; inconclusive = small, poorly fitted or top-dose-only effect, or another doubt; inactive = no such curve, though single readings can be large; an effect the other way counts as inactive or inconclusive.

O=C(NCCc1ccc(Cl)cc1)c1ccc(Nc2nc3ccccc3n3nnnc23)cc1	none (no result: IL-2 act) | ClpP validation 22µM
CNc1ccc2oc(C[C@H]3O[C@@]4(CC[C@H]3C)O[C@H]([C@H](C)C(=O)c3ccc[nH]3)[C@H](C)C[C@H]4C)nc2c1C(=O)O	Nrf2 inh 1.2µM, miR-21 reporter inconclusive, A549 viability 3.7µM | ClpP validation 27µM
CCCCC(=O)Nc1c(C(=O)N2CCN(c3ccccc3F)CC2)oc2ccccc12	Nrf2 inh inconclusive, ClpP mod 1.3µM (no result: IL-2 act) | ClpP validation inactive
COc1ccc(S(=O)(=O)NC(CC(=O)N2CCC3(CC2)OCCO3)c2ccco2)cc1 (stereo not given)	ClpP mod 2.8µM (no result: Nrf2 inh) | ClpP validation inactive
CCOP(=O)(OCC)C(NC(=O)c1cccc(C)c1)C(Cl)(Cl)Cl (stereo not given)	none
Cn1c(=O)n(C)c2cc(CNCCc3ccc(F)cc3)ccc21	none (no result: IL-2 act)
CCCCn1c(O)c(/C=N/N2CCOCC2)c(=O)[nH]c1=S	Nrf2 inh inconclusive
O=C(CCS(=O)(=O)c1ccccc1)Nc1nnc(-c2ccco2)o1	Nrf2 activator inconclusive
O=C(CN1CCCC1)c1ccccc1	none (no result: Nrf2 inh, miR-21 reporter, Nrf2 activator, IL-2 act, A549 viability)
Cc1ccc(CNC(=O)c2ccc(Nc3nc4ccccc4n4nnnc34)cc2)cc1	none (no result: IL-2 act) | ClpP validation 2.7µM
Cc1ccc(OCC(=O)N2CCN(Cc3cccnc3)CC2)cc1	none
